Assay outcomes (PubChem BioAssay)
Compounds with a hit are over-represented: about 21% of the library has one in this group of screens.
DRD3 antagonist = D3 dopamine receptor (human) antagonism; D3R cells, DiscoveRx beta-arrestin luminescence, antagonist mode; active compounds read low; max response, negative = inhibition, %; hit rate 2.5% among 360,000; AID 652054; in the data active = max response below about -50%; inconclusive = no clear call, values can overlap the other calls; also: % is scaled to controls: 0 for no effect and ±100 for the full control effect
Target sequence (P35462 whole entry, looked up): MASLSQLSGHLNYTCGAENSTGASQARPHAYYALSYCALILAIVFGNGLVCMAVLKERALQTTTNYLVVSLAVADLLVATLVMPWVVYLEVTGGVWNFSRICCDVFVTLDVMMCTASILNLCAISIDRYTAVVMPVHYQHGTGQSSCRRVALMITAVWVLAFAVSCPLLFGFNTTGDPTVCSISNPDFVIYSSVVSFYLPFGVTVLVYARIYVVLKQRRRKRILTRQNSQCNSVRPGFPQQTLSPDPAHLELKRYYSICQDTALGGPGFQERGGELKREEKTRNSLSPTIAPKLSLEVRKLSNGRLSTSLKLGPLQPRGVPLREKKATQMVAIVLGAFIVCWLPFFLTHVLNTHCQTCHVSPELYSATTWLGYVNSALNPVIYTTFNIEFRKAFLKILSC
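Cells plated overnight at 1500 cells/well, then exposed to library compounds with dopamine controls for 90 minutes at 37 degrees C. DiscoveRx reagent added for 30–60 minutes at room temperature; luminescence read, quantitative HTS format.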
TDP1 cell noCPT = qHTS for Inhibitors of human tyrosyl-DNA phosphodiesterase 1 (TDP1): qHTS in cells in absence of CPT. DT40 Tdp1-/- hTDP1 cells, no CPT, ATP luminescence, 48 h. hit rate 15% among 420,000. Potency, µM (highest dose often 46.2 µM), inactives show at the top dose activity change, negative = growth inhibition, hits mostly inhibitors; also: potency is read from the fitted curve at half-maximal effect; % is scaled to controls: 0 for no effect and ±100 for the full control effect; nearly all actives have a fitted effect of over 55% in size
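Growth kinetics read by CellTiter-Glo luminescence after ≥48 hr at 37 °C. Cells: DT40 Tdp1-/- stably carrying human TDP1, 400 per well, compound exposure in the absence of CPT (DMSO vehicle).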
DRD3 agonist = D3 dopamine receptor (human) agonism; P35462; D3R DiscoveRx beta-arrestin cells, luminescence, 90 min; max activation, %; hit rate 0.58% among 410,000; AID 652048; in the data active = max activation above about 30%; also: 0% is about no effect
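Agonist-mode cell screen: cells plated at 1500/well and incubated overnight at 37 °C, then exposed to library compounds for 90 min at 37 °C. Detection reagent was added for 30–60 min at room temperature, and luminescence was read.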
TDP1 cell CPT = DT40-hTDP1 cell growth loss with CPT. chicken DT40 Tdp1-/-;hTDP1 cells + 20 nM CPT, ATP luminescence, 48 h. Potency, µM (top dose mostly 46.2 µM), inactives show top-dose activity change, negative = growth inhibition, most hits filed as inhibitors. hit rate 12% among 420,000. AID 686979; also: potency is read from the fitted curve at half-maximal effect; % is scaled to controls: 0 for no effect and ±100 for the full control effect; nearly all actives have a fitted effect of over 55% in size
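Chicken DT40 Tdp1-/- cells complemented with human TDP1, 400 cells/well, exposed to compounds plus 20 nM camptothecin for at least 48 h at 37 C; viability read as ATP content by CellTiter-Glo luminescence.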
ClpP mod = qHTS Assay for Activators of ClpP; purified B. subtilis ClpP, FRET peptide cleavage, 20 min; Potency, µM (highest dose often 57.5 µM), inactives show top-dose activity change, negative = active; hit rate 1.9% among 340,000; AID 651965, 2013; active = well fitted falling curve with a large enough effect; inconclusive = small, poorly fitted or top-dose-only effect; inactive = no such curve, though single readings can be large or run the other way; also: potency is read from the fitted curve at half-maximal effect; the source files actives as falling curves though it sought activators and does not explain the sign; nearly all actives have a fitted effect of over 65% in size
Target sequence (P80244 whole entry, looked up): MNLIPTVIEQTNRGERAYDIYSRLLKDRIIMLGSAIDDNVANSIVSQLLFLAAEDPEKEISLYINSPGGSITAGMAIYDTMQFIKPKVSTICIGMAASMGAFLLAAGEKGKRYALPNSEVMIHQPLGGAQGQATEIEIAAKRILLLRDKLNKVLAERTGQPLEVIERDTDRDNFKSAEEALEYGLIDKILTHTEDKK
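FRET quenching reversal measured ClpP activation: 10 microg/mL B. subtilis ClpP at pH 8 with the FRET-FV decapeptide, read at 430 nm after 320 nm excitation. The 20-min minus 0-min signal was scaled between DMSO/no-enzyme wells and ADEP (5.8 microM final).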
IL-1B inflam inh = blocks inflammasome-driven IL-1 beta release. THP-1 LPS/ATP IL-1B secretion, AlphaLISA, 16 h; active compounds read low. activity change, % at 57.5 µM. hit rate 4.7% among 360,000. AID 743279; in the data active = activity change below about -50%; inconclusive = mostly about -30% to -49%; also: % is scaled to controls: 0 for no effect and ±100 for the full control effect
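Secreted IL-1B measured by AlphaLISA bead assay after 16 h compound exposure of THP-1 cells; compounds (final up to 57.5 uM) added 1 h before LPS (250 ng/mL) and ATP (1.25 mM) stimulation; lower signal means less secretion.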
Active calls of the source: *; i = inactive; ? = inconclusive; . = no result given; ! = not active in a repeat; [ ] = remark or other dose. Unless noted, calls follow the shape of the dose curve; as a rule, active = well fitted inhibition curve with a large enough effect; inconclusive = small, poorly fitted or top-dose-only effect; inactive = flat fitted curve, though single readings scatter.

SMILES	DRD3 antagonist	TDP1 cell noCPT	DRD3 agonist	TDP1 cell CPT	ClpP mod	IL-1B inflam inh
CCc1cccc2c(-c3ccccc3)nc(SCC(=O)Nc3ccc(OC)cc3)nc12	.	5%	-5	-11%	1%	.
CN1C[C@@H]2[C@@H]3C(=O)N(Cc4ccccc4)C(=O)[C@@H]3[C@](Cc3ccccc3)(C1=O)N2C(=O)c1ccc(C(C)(C)C)cc1	16	16µM*	7	16µM*	0%	-89*
COc1cc(NC(=O)C(NS(=O)(=O)c2ccc3c(c2)CCCC(=O)N3)C(C)C)cc(OC)c1 (configuration not stated)	.	-5%	6	2%	-2%	.
CC(C)(C)c1cc(O)c(C(C)(C)C)cc1O	.	12µM*!	.	11µM*!	.	.
O=[N+]([O-])c1cc(C(F)(F)F)ccc1NCCc1c[nH]c2ccc(O)cc12	-23	?	-23	?	-3%	-19
COC(=O)c1cnc(Oc2ccc(NC(=O)NC(=O)c3c(F)cccc3Cl)cc2)cc1C(F)(F)F	-25	4.1µM*	-3	3.3µM*	.	65
O=C(NCCN1CCC(n2c(=O)[nH]c3ccccc32)CC1)c1ccccc1C(F)(F)F	-77*	?	-13	?	-2%	-21
S=C(NCCN(C1CCCCC1)C1CCCC1)Nc1cccc(Cl)c1	-102*	16µM*	-38	?	-3%	.
NC1=NC[C@H](CC2CCCCC2)N1CCc1cc(C(F)(F)F)cc(C(F)(F)F)c1	52	7.3µM*	-24	5.8µM*	-7%	-27
O=C(N/N=C/c1c(O)ccc2ccccc12)Nc1ccccc1	-57*	15µM*	-15	26µM*	-3%	85
COC(=O)C1CCCN1S(=O)(=O)c1ccc2ccccc2c1 (configuration not stated)	?	21µM*	-18	?	-1%	12
CCCCN(CC)CCNC(=O)Cn1cnc2sc(C)c(S(=O)(=O)N3CCN(c4ccccc4OC)CC3)c2c1=O	.	?	2	?	-1%	.
Cc1ccc(NC(=O)Cn2c(=O)c(C)nc3ccccc32)cc1	-4	-8%	-4	-6%	1%	31
O=C(Cc1ccc(Cl)cc1)NCCCNC(=O)c1cccnc1	-12	-12%	-17	-23%	.	1
CCOC(=O)C1CCN(C(=O)COC(=O)/C=C/c2ccc([N+](=O)[O-])cc2)CC1	-11	?	1	?	2%	-1
CCOC(=O)Cn1nnnc1CN(CCc1ccccc1)Cc1cc2cc(CC)ccc2[nH]c1=O	34	?	0	18µM*	-8%	10
COc1ccc(CNC(=O)c2cc3sccc3n2C)cc1	.	-30%	-3	2%	2%	.
CCOc1cc(/C=N/Nc2nc3ccccc3[nH]2)cc(Br)c1OCC(=O)N(C)C	1	13µM*	-12	10µM*	0%	-92*
COc1ccc(OCCNC(=O)c2ccc3nc(C)c(N(C)C(=O)CCc4ccccc4)n3c2)cc1	-1	?	1	23µM*	-8%	-10
CCc1ccc(NS(=O)(=O)c2cc(Br)cc3c2N(C(C)=O)CC3)cc1	.	-13%	4	-1%	-1%	.
O=C(Nc1nc(=O)n(C(=O)C2CC2)s1)c1ccccc1	-7	23µM*	5	21µM*	1%	?
Cc1ccc(C(C(=O)NCc2ccco2)N(C(=O)CNC(=O)c2cccs2)c2ccc(C)cc2C)cc1 (configuration not stated)	-20	6.5µM*	-10	29µM*	0%	23
O=C(CN1C(=O)C2CCCCN2c2ccc(C(=O)N3CCCC3)cc21)NCc1cccc(Cl)c1 (configuration not stated)	.	5.8µM*	6	?	-16%	.
CCCCCC(=O)Nc1cc(N(C)C)nc2ccccc12	14	?	0	?	28µM*	26
O=C(O)CCCCCN1C(=O)/C(=C\c2ccncc2)SC1=S	6	23µM*	0	23µM*	0%	-99*
SMILES	DRD3 antagonist	TDP1 cell noCPT	DRD3 agonist	TDP1 cell CPT	ClpP mod	IL-1B inflam inh
O=C(Oc1cccc(Nc2ncnc3ccccc23)c1)c1cccnc1	14	-10%	2	?	-2%	36
CCc1cccc(CC)c1N(COC)C(=O)Cn1c(CO)nc2ccccc21	?	?	2	?	-1%	1
CCC(=O)c1ccc(OCC(=O)Nc2cccc(S(=O)(=O)N3CCCCCC3)c2)cc1	1	5.2µM*	6	7.3µM*	0%	4
CCOC(=O)COc1c(OC)cc(Cl)cc1C1Nc2ccccc2C(=O)N1c1cccc(C)c1 (configuration not stated)	-25	26µM*	-22	?	28µM*	-11
CCCC1([C@H](O)C/C=C/[C@H]2[C@H](O)CC(=O)[C@@H]2CCCCCCC(=O)OC)CCC1	.	11µM*	9	15µM*	.	.
CCn1c(=NC(=O)c2ccc(N3C(=O)CCC3=O)cc2)sc2c(OC)ccc(OC)c21	-76*	?	2	23µM*	43%	-8
CCC1Sc2ccc(S(=O)(=O)CCC(=O)Nc3c(Cl)cc(OC)cc3OC)cc2NC1=O (configuration not stated)	16	?	8	?	0%	26
CCOC(=O)COc1c(OC)cc(Cl)cc1C1Nc2ccccc2C(=O)N1c1ccc(F)cc1 (configuration not stated)	-6	?	3	?	32µM*	-6
CCCc1nn(C)c(C(=O)Nc2ccccc2)c1Cl	1	-25%	17	-21%	-22%	-9
CCCCN1C2=NC(c3ccccc3)CN2c2ccccc21 (configuration not stated)	-16	26µM*	-16	?	.	-27
CCOc1ccc(NC(=O)COC(=O)CC2CC3CCC2C3)cc1 (configuration not stated)	12	9%	5	-3%	0%	0
CC(C)n1c(SCC(=O)c2ccc(F)cc2)nc2c(sc3ccccc32)c1=O	.	6%	2	8%	-1%	.
OC(c1ccc(Cl)cc1)c1nnc(-c2ccccc2)o1 (configuration not stated)	8	?	-3	-17%	0%	-10
CCOc1ccc(NC(=O)CC2SC(=O)N(c3ccccc3)C2=O)cc1 (configuration not stated)	-19	2.9µM*	3	1.2µM*	1%	-2
COc1ccc(NC(=O)c2cc(C)nc3ccccc23)cc1S(=O)(=O)Nc1ccccc1Cl	1	?	-6	-14%	-2%	18
O=C(NC(=S)Nc1ccccc1N1CCCC1)c1ccc([N+](=O)[O-])cc1	-8	18µM*	-1	26µM*	1%	-21
COc1ccc(S(=O)(=O)N2CCN(c3ccccn3)CC2)cc1OC	7	-28%	-2	-21%	?	41
O=c1c2oc3ccccc3c2n(Cc2ccc(Cl)cc2)c(=O)n1Cc1ccco1	.	-17%	-7	-11%	0%	.
